Drawing on PubChem BioAssay AID651650 (Sanford-Burnham Center for Chemical Genomics, 2012), this text covers inhibition for 16 compounds.

Chain of Neuropilin-1 (Homo sapiens) (O14786 whole entry, looked up): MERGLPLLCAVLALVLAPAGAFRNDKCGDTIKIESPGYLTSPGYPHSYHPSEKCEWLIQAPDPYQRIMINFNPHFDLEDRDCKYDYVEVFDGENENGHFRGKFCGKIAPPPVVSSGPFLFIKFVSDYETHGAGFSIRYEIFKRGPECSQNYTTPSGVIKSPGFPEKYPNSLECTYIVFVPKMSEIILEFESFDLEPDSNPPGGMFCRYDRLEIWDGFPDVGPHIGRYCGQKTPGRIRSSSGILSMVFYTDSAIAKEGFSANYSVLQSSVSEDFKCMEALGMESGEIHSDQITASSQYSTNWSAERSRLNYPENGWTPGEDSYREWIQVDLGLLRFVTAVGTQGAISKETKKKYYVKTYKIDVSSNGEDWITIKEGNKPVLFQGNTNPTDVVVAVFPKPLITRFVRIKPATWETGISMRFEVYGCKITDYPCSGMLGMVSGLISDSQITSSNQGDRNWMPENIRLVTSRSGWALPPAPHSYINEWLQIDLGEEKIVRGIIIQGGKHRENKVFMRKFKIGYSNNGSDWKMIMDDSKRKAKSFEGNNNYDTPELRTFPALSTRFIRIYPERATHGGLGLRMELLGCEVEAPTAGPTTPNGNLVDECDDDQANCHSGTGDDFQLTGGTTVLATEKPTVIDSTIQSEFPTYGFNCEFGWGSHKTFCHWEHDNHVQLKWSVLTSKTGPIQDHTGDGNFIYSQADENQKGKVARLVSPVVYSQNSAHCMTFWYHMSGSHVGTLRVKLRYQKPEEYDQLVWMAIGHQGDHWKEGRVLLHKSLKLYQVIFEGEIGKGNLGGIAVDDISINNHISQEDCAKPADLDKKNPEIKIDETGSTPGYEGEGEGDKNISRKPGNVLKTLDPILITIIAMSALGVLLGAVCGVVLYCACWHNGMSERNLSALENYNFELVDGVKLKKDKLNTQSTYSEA

This test addresses Neuropilin-1 (Homo sapiens) (UniProt O14786). The test can be described thus: NRP-1 b1b2 CendR peptide binding inhibitors, dose response, biochemical, FP and AlphaScreen panel (AID 651650). Conditions: NRP-1 b1b2 / RPARPAR peptide binding, FP or AlphaScreen; run 1, at 100 µM (top of the series). Background: In Alpha technology, singlet oxygen from a donor bead excites a nearby acceptor bead.
As for `COc1ccc(C(=O)COC(=O)C(CCSC)NS(=O)(=O)c2ccc(Cl)cc2)cc1` (stereo unspecified), the inhibition is -2.36%.

As to `Nc1cc(S(=O)(=O)O)cc([N+](=O)[O-])c1O`, the inhibition worked out at 74.8%.

For the compound `Cc1onc(-c2ccc(Cl)cc2Cl)c1-c1csc(COc2ccccc2)n1`, the inhibition was 65.6%.

Consider `Cc1ccccc1S(=O)(=O)Nc1nc2ccccc2nc1NCCO`, for which the inhibition was found to be 25.8%.

On to `Cc1[nH]n(-c2ccccc2)c(=S)c1C=Nc1cccc([N+](=O)[O-])c1`, for which the inhibition is 14.4%.

With `CC(C)C[C@@H](COc1ccccc1)N1CCN(CCc2ccccc2)CCC1=O`, the inhibition worked out at 46.6%.

Take `O=S(=O)(c1ccccc1)c1nc(-c2ccc(F)cc2)oc1N1CCOCC1`: the inhibition stood at 24.8%.

In the case of `O=C(O)c1ccccc1SCC(=O)N1CCCCC1`, the inhibition stood at 52.9%.

As for `CCn1c(=O)c(C(=O)NCCNCCO)c(O)c2ccccc21`, the inhibition worked out at 26.5%.

For `NC(=O)CC[C@H](NC(=O)c1ccc(F)cc1)C(=O)N1CCN(Cc2ccc3c(c2)OCO3)CC1`, the inhibition was determined as 28.6%.

Turning to `CCC1=C(OC(=O)N(CC)CC)N2C(=O)OC(=NCCOC)[C@]2(Cc2ccccc2)[C@H]2C1=CC[C@H]1C(=O)N(CC(=O)OC)C(=O)[C@H]12`, the inhibition stood at 56.3%.

For `CNc1nc(-c2ccc3c(c2)CCN3C(=O)c2ccccc2F)cs1`, the inhibition amounted to 14.5%.

Consider `CC1CCC(NC(=O)C2CCC(CNS(=O)(=O)c3cccc4cccnc34)CC2)CC1` (stereo unspecified), for which the inhibition was 19%.

`Cc1cc(C)n2c(SCC(=O)Nc3cccc(S(N)(=O)=O)c3)nnc2n1`: the inhibition was -5.38%.

As for `COc1ccc(Cl)cc1S(=O)(=O)N1CCN(CC(=O)C(C)(C)C)CC1`, the inhibition was -4.16%.

`C=C1CCN([C@@H](CC(C)C)C(=O)NCCC(C)C)S(=O)(=O)c2ccccc21`: the inhibition amounted to 35.9%.

Usually inhibition stands for the relative decrease from the control value, in per cent.
